Inconclusive results are not listed. Active and inactive are the calls of the source. Unless noted, calls come from the whole dose curve; as a rule, active = well fitted curve in the direction sought with a large enough effect in the repeat runs; inconclusive = weak or mixed curves; inactive = no such curve, though single readings can be large; an effect the other way counts as inactive or inconclusive.
Assays:
[1] = target: Progesterone receptor (Homo sapiens) (UniProt P06401); experiment: qHTS assay to identify small molecule agonists of the progesterone receptor (PR) signaling pathway (AID 1346784; calls by dose curve; note: nearly all actives have a fitted effect of over 30% in size)
Outline: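 Reporter assay, GripTite PR-UAS-bla HEK 293T cells: 16 hr exposure to DMSO-dissolved compounds at 37C, 5% CO2, in steroid-depleted (2% charcoal-stripped FBS) medium; beta-lactamase measured by FRET fluorescence.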

[2] = qHTS assay to identify small molecule agonists of the progesterone receptor (PR) signaling pathway - cell viability counter screen (AID 1346799; calls by dose curve; note: nearly all actives have a fitted effect of over 45% in size)
Outline: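 Multiplexed viability read: CellTiter-Glo luminescence, 30 min RT, following LiveBLAzer FRET measurement on PR-UAS-bla HEK293T cells exposed to compounds 16 hr.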

[3] = qHTS assay to identify small molecule antagonists of the TGF-beta/Smad signaling pathway - cell viability counter screen (AID 1346824); note: nearly all actives have a fitted effect of over 50% in size
Outline: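 Cytotoxicity counter-screen run in the same wells as the beta-lactamase Smad reporter read: CellTiter-Glo luminescence after 30 min at room temperature. HEK 293T SBE-bla cells had 5 hr compound exposure at 37 C with TGF-beta1 (0.25 ng/mL stock).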

[4] = qHTS assay to identify small molecule agonists of the TGF-beta/Smad signaling pathway - cell viability counter screen (AID 1346829); note: top concentration of the series differs between compounds; nearly all actives have a fitted effect of over 45% in size
Outline: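 In parallel with the Smad reporter read, viability of HEK 293T cells stably carrying SBE-bla is quantified by ATP luminescence following 5 hr compound treatment.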

[5] = qHTS assay to identify small molecule agonists of the TGF-beta/Smad signaling pathway (AID 1346859; active = well fitted activation curve with a large enough effect in the signal ratio in the repeat runs, not every such curve was filed as active; the % refers to the signal ratio; note: series mostly up to about 77 µM)
Outline: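 Screening used HEK 293T SBE-bla cells at 4,000/well. Test agents: 5 hr, 37 C. Detection: FRET substrate, 2 hr RT, then excitation 405 nm with emissions at 460 and 530 nm.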

[6] = target: Thyrotropin-releasing hormone receptor (Homo sapiens) (UniProt P34981); experiment: qHTS assay to identify small molecule antagonists of the thyrotropin-releasing hormone receptor (TRHR) signaling pathway (AID 1346877; active = well fitted inhibition curve with a large enough effect in the repeat runs, not every such curve was filed as active; note: series mostly up to about 51 µM)
Outline: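 Antagonism is measured as suppression of the calcium response to 1 nM TRH in TRHR-HEK293 cells that have been dye-loaded for 2 h at 37 °C after overnight plating. Each compound is tested at 15 concentrations in triplicate.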

[7] = target: Thyrotropin-releasing hormone receptor (Homo sapiens) (UniProt P34981); experiment: qHTS assay to identify small molecule agonists of the thyrotropin-releasing hormone receptor (TRHR) signaling pathway (AID 1346891; calls by dose curve; note: series mostly up to about 58 µM)
Outline: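 Readout was intracellular calcium fluorescence in TRHR-Hek293 cells. Cells were incubated 18 h, dye-loaded 2 h at 37 °C, and treated with compound in agonist mode.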

[8] = Caspase-3/7 induction in HepG2 cells by small molecules, qHTS assay (AID 1346978); note: nearly all actives have a fitted effect of over 15% in size
Outline: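 Caspase-3/7 induction was measured by Caspase-Glo 3/7 luminescence (30 min, room temperature) after a 17 hr compound exposure of wild-type HepG2 cells seeded at 2,000 per well and pre-incubated 5 hr.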

[9] = Caspase-3/7 induction in CHO-K1 cells by small molecules, qHTS assay (AID 1346980); note: nearly all actives have a fitted effect of over 15% in size; note: potency is the fitted concentration of half-maximal effect
Outline: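 Luminescent Caspase-Glo 3/7 read (30min, room temperature) quantified apoptosis induction. Cells were wild-type CHO-K1, treated with compound for 17hr at 37 C and 5% CO2.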

[10] = target: Nuclear receptor subfamily 1 group I member 2 (Homo sapiens) (UniProt O75469); experiment: Human pregnane X receptor (PXR) small molecule agonists, qHTS assay (AID 1346982); note: nearly all actives have a fitted effect of over 35% in size; note: potency is the fitted concentration of half-maximal effect
Outline: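 Cells: HepG2 stably carrying PXR-Luc. Medium held 5% charcoal-stripped FBS. Compounds in DMSO added after 5 hr plating, incubated 24 hr, then luminescence quantified with ONE-Glo.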

[11] = Human pregnane X receptor (PXR) small molecule agonists, qHTS cell viability counter screen (AID 1346977); note: nearly all actives have a fitted effect of over 50% in size; note: potency is the fitted concentration of half-maximal effect
Outline: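 In each well, the PXR reporter HepG2 line was checked for viability: CellTiter-Fluor reagent added 23hr post-dosing, fluorescence read after 1hr incubation at 37C.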

[12] = Caspase-3/7 induction in CHO-K1 cells by small molecules, qHTS cell viability counter screen (AID 1346979); note: nearly all actives have a fitted effect of over 35% in size; note: potency is the fitted concentration of half-maximal effect
Outline: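 Following a 5hr settling period, CHO-K1 cells at 1,500 per well received DMSO-dissolved compounds. Cell viability was quantified 16hr later by CellTiter-Fluor fluorescence, measured after 1hr with reagent at 37C.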

[13] = Caspase-3/7 induction in HepG2 cells by small molecules, qHTS cell viability counter screen (AID 1346981); note: nearly all actives have a fitted effect of over 30% in size; note: potency is the fitted concentration of half-maximal effect; for activity change, negative = cytotoxicity: series mostly up to about 92 µM
Outline: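 Cell viability is measured as a cytotoxicity counter screen alongside the Caspase-Glo 3/7 readout in identical wells. Wild-type HepG2 cells are treated with test compounds for 16 hr at 37 C before CellTiter-Fluor addition and a 1-hr incubation.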

[14] = target: Cytochrome P450 2D6 (Homo sapiens) (UniProt P10635); experiment: Cytochrome P450 Family 2 Subfamily D Member 6 (CYP2D6) small molecule antagonists: luciferase reporter qHTS assay (AID 1671196); note: nearly all actives have a fitted effect of over 50% in size; note: potency is the fitted concentration of half-maximal effect; for activity change, negative = inhibition: series mostly up to about 120 µM
Outline: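 Enzyme and proluciferin substrate were first combined with test chemical for 10 min at room temperature. Adding NADPH regeneration solution started a 1 h reaction, stopped with luciferin detection reagent and read by luminescence 20 min later.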

[15] = target: Cytochrome P450 2C19 (Homo sapiens) (UniProt P33261); experiment: Cytochrome P450 Family 2 Subfamily C Member 19 (CYP2C19) small molecule antagonists: luciferase reporter qHTS assay (AID 1671197); note: nearly all actives have a fitted effect of over 65% in size; note: potency is the fitted concentration of half-maximal effect; for activity change, negative = inhibition: series mostly up to about 120 µM
Outline: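 Compounds were tested on CYP2C19 activity via proluciferin conversion to luciferin. The 37C, 1 h reaction followed NADPH addition; detection reagent stopped it.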

[16] = target: Cytochrome P450 2C9 (Homo sapiens) (UniProt P11712); experiment: Cytochrome P450 Family 2 Subfamily C Member 9 (CYP2C9) small molecule antagonists: luciferase reporter qHTS assay (AID 1671198); note: nearly all actives have a fitted effect of over 50% in size; note: potency is the fitted concentration of half-maximal effect; for activity change, negative = inhibition: series mostly up to about 120 µM
Outline: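 Enzyme-substrate mix preincubated with compound 10 min at room temperature; reaction started with NADPH regeneration solution, 1 h 37C. Luminescent luciferin product read after 20 min detection reagent.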

[17] = target: Nuclear receptor subfamily 1 group I member 2 (Rattus norvegicus) (UniProt Q9R1A7); experiment: Rat pregnane X receptor (rPXR) activation by small molecules, qHTS assay (AID 1346983); conditions: rPXR luciferase reporter cells, One-Glo luminescence, 24 h; max activation: hits give high values; note: nearly all actives have a fitted effect of over 20% in size
Outline: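 Luminescent readout (One-Glo luciferase, 30 min room temperature) followed 24 hr compound treatment at 37 C of rPXR cells plated 2,000 per well and preincubated 5hr; qHTS format with compounds delivered in DMSO.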

[18] = target: Nuclear receptor subfamily 1 group I member 2 (Homo sapiens) (UniProt O75469); experiment: CYP3A4 induction through human pregnane X receptor (PXR) by small molecules, qHTS assay (AID 1346984); note: nearly all actives have a fitted effect of over 40% in size
Outline: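 Quantitative HTS in DPX-2 cells, i.e. HepG2 transfected with PXR response element and CYP3A4-promoter luciferase. Compounds in DMSO incubated 24hr at 37C; then P450-Glo CYP3A4 substrate, 3uM final, 3hr; One-Glo luminescence.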

[19] = target: Progesterone receptor (Homo sapiens) (UniProt P06401); experiment: qHTS assay to identify small molecule antagonists of the progesterone receptor (PR) signaling pathway (AID 1346795; active = well fitted inhibition curve with a large enough effect in the signal ratio in the repeat runs, not every such curve was filed as active; the % refers to the signal ratio)
Outline: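 Stimulus R5020 at 1 nM final; cells HEK293T PR-UAS-bla; medium with 2% charcoal-stripped FBS; compound exposure 16 hr at 37C, 5% CO2; detection by FRET beta-lactamase substrate, 2 hr, room temperature.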

[20] = qHTS assay to identify small molecule antagonists of the progesterone receptor (PR) signaling pathway - cell viability counter screen (AID 1346798)
Outline: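 In the same plates used for the beta-lactamase readout, cell viability of compound- and R5020-treated PR-UAS-bla HEK293T cells (16 hr, 37C) was assessed by CellTiter-Glo luminescence.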
% is set by controls: 0 for no effect and ±100 for the full control effect.

Sequence of Nuclear receptor subfamily 1 group I member 2 (Homo sapiens) (O75469 whole entry, looked up): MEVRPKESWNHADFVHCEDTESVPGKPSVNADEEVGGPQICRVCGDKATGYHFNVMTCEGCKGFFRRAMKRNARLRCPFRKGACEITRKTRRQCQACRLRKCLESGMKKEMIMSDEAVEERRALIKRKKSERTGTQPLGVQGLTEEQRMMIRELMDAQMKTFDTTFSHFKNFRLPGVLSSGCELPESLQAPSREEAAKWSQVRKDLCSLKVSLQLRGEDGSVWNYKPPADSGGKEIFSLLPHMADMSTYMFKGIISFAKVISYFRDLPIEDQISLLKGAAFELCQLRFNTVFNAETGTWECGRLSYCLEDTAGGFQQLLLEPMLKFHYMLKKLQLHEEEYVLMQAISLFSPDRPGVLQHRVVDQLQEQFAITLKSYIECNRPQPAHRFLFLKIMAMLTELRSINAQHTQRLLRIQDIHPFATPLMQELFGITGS
Sequence of Progesterone receptor (Homo sapiens) (P06401 whole entry, looked up): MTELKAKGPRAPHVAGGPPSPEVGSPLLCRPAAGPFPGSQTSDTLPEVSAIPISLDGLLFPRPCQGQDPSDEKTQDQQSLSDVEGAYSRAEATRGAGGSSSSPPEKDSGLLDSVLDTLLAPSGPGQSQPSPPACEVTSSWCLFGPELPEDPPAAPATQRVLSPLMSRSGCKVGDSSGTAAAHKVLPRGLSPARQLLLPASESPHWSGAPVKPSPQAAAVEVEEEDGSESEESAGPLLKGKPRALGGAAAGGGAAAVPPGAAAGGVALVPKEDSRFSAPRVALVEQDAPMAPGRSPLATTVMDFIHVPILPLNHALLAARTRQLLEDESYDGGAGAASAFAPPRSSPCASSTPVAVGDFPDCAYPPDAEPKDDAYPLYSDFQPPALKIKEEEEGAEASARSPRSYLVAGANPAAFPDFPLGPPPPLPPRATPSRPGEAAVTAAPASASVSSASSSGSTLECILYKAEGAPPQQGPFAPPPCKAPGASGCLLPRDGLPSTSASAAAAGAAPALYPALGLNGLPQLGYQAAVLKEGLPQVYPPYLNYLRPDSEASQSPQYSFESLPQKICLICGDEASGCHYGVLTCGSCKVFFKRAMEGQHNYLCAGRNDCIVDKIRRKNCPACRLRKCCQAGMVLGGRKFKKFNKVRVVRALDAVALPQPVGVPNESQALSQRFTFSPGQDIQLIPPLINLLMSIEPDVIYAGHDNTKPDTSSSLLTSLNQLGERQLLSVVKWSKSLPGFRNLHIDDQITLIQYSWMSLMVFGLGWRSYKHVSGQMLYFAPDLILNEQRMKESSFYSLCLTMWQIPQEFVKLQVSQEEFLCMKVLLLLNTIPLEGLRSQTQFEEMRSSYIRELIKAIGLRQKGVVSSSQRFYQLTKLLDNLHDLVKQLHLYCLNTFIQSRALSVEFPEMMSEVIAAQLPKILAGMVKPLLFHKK
Sequence of Cytochrome P450 2C19 (Homo sapiens) (P33261 whole entry, looked up): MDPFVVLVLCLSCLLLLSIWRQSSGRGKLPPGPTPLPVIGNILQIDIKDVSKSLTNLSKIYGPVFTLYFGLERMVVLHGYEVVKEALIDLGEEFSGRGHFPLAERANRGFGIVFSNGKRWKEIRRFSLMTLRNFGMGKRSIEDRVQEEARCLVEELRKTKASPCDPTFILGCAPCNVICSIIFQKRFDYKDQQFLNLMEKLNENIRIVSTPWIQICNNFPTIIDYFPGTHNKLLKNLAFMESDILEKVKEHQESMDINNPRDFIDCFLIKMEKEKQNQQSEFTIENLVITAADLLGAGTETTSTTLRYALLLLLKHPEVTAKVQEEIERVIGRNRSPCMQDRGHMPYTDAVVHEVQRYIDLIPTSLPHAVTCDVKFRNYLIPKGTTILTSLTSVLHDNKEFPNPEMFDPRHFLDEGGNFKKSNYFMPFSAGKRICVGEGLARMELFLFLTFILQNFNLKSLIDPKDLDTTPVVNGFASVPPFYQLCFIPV
Sequence of Thyrotropin-releasing hormone receptor (Homo sapiens) (P34981 whole entry, looked up): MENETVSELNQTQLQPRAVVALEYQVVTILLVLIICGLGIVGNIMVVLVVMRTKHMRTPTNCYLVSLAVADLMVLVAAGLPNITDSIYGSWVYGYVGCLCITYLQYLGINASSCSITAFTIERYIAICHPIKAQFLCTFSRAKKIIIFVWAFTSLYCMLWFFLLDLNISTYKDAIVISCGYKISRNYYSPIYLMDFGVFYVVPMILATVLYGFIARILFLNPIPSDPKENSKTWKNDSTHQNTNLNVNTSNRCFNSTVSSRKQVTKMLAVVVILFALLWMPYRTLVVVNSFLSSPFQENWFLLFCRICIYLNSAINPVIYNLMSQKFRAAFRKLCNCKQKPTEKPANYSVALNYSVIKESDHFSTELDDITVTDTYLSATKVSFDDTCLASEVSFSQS
Sequence of Cytochrome P450 2D6 (Homo sapiens) (P10635 whole entry, looked up): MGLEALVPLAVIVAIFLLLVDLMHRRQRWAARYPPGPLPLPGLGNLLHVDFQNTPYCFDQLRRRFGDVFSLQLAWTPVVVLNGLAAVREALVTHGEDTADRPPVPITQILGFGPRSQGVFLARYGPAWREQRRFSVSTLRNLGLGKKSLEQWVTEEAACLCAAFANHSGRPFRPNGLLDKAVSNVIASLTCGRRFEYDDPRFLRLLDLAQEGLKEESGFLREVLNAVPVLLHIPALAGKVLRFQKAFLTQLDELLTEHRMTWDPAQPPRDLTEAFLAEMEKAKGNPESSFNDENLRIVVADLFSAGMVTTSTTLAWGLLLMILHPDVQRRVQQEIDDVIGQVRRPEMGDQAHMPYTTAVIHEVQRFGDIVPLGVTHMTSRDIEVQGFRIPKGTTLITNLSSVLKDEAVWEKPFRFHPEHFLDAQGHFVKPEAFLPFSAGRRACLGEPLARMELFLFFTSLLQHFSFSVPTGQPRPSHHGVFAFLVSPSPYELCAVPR
Sequence of Cytochrome P450 2C9 (Homo sapiens) (P11712 whole entry, looked up): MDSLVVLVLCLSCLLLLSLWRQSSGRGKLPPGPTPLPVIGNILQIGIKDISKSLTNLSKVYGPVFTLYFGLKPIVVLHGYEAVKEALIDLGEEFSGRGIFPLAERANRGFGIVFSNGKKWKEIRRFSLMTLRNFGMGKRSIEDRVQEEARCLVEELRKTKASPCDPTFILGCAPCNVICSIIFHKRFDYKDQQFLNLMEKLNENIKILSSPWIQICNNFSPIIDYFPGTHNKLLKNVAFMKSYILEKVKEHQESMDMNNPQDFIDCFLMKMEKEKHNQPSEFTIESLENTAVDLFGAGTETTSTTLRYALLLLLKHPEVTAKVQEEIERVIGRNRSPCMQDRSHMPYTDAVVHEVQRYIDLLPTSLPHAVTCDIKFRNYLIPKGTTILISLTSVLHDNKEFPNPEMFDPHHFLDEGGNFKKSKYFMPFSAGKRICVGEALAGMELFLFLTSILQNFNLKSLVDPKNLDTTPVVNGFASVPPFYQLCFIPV
Sequence of Nuclear receptor subfamily 1 group I member 2 (Rattus norvegicus) (Q9R1A7 whole entry, looked up): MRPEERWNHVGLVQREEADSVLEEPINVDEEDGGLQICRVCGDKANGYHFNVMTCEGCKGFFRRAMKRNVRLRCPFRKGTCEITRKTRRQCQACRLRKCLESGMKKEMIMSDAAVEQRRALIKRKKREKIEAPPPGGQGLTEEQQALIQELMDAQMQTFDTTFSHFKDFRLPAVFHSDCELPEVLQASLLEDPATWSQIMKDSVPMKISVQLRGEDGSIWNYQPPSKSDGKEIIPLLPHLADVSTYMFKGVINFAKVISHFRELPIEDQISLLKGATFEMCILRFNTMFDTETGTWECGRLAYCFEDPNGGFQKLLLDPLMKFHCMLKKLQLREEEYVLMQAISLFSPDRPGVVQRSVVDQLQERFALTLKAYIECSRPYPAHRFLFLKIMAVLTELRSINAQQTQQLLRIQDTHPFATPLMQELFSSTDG

COc1cc(C(C)C)c2c(c1)S(=O)(=O)N(COc1cc(=O)n3cccc(OCCN4CCCCC4)c3n1)C2=O
inactive: activation [1] 8.35% [at 19 µM] | activity change, negative = cytotoxicity [2] 20.1% [at 19 µM] | viability change, negative = cytotoxic [3] 14.4% [at 15.8 µM] | activity change, negative = cytotoxicity [4] 15.8% [at 15.8 µM] | activation [5] -2.24% [at 15.8 µM] | activity, negative = inhibition [6] 0.273% [at 10.5 µM] | activation [7] -1.34% [at 11.8 µM] | caspase activation [8] 0.878% [at 19 µM] | caspase-3/7 activation [9] -0.224% [at 19 µM]
active: Potency [10] 13 µM

C=CCCCCCCC=C
inactive: outcome [1] | Potency [3] | Potency [4] | Potency [5] | Potency [6] | Potency [7] | Potency [11] | Potency [8] | Potency [12] | Potency [9] | Potency [13]

CCCCCCCC/C=C\CCCCCCCC(=O)OCCOC(=O)CCCCCCC/C=C\CCCCCCCC
inactive: outcome [1] | Potency [2] | Potency [3] | Potency [4] | Potency [5] | Potency [11] | Potency [8] | Potency [12] | Potency [9] | Potency [13]
active: Potency [14] 46.5 µM | Potency [15] 46.5 µM | Potency [16] 14.7 µM

S=C(SSSSSSC(=S)N1CCCCC1)N1CCCCC1
active: Potency [12] 7.56 µM | Potency [16] 7.83 µM
inactive: activation [1] 0.512% [at 19 µM] | viability change, negative = cytotoxic [3] 17.4% [at 15.8 µM] | activity change, negative = cytotoxicity [4] -0.13% [at 15.8 µM] | activation [5] 10.4% [at 15.8 µM] | activity, negative = inhibition [6] -6.79% [at 10.5 µM] | activation [7] 4.08% [at 11.8 µM] | activity change, negative = cytotoxicity [11] 0.702% [at 19 µM] | caspase activation [8] 0.0321% [at 19 µM] | caspase-3/7 activation [9] 1.75% [at 19 µM] | activity change, negative = cytotoxicity [13] 7.87% [at 19 µM] | activity change, negative = inhibition [14] -19.3% [at 23.6 µM]

C=CC(=C)CCC=C(C)C
inactive: outcome [1] | Potency [3] | Potency [4] | Potency [5] | Potency [11] | Potency [8] | Potency [12] | Potency [13] | Potency [10] | Potency [14]

CCCCCCCC/C=C\CCCCCCCC(=O)NCc1ccc(O)c(OC)c1
active: Potency [15] 15.5 µM
inactive: outcome [1] | Potency [3] | Potency [4] | Potency [5] | Potency [11] | Potency [8] | Potency [12] | Potency [9] | Potency [13] | Potency [10] | max activation [17] -4.67% | Potency [18]

C#CC(O)CCC (stereo not drawn)
inactive: Potency [19] | Potency [20] | Potency [2] | Potency [3] | Potency [4] | Potency [5] | Potency [6] | Potency [7] | Potency [11] | Potency [8] | Potency [12] | Potency [9] | Potency [13] | Potency [14] | Potency [15] | Potency [16]

O=C(O)Cc1ccc(OCCNC[C@H](O)c2ccccc2)cc1
inactive: outcome [1] | Potency [3] | Potency [4] | Potency [5] | Potency [11] | Potency [8] | Potency [9] | Potency [13] | Potency [14] | Potency [16]

O=C1NCCN1CCN1CCC(c2cn(-c3ccc(F)cc3)c3ccc(Cl)cc23)CC1
active: Potency [11] 29.8 µM | Potency [12] 26.6 µM | Potency [9] 26.6 µM | Potency [13] 29.8 µM | Potency [14] 4.36 µM
inactive: outcome [1] | Potency [2] | Potency [5] | Potency [6] | Potency [7] | Potency [15] | Potency [16]
